Sampled rows, rich in hits. Any-hit rate of the full collection: about 8.5%.
Sfp PPTase inh: Sfp phosphopantetheinyl transferase inhibition | Biochemical Sfp PPTase activity, qHTS | 310,000 compounds, 3.5% hits | Potency, µM, for the others: largest response in the series, negative = inhibition, most hits filed as inhibitors | AID 1490; active = well fitted curve in the direction sought with a large enough effect; inconclusive = small, poorly fitted or top-dose-only effect, or another doubt; inactive = no such curve, though single readings can be large; an effect the other way counts as inactive or inconclusive;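 note: the enzyme is Sfp with the accession as filed and its product quenches rhodamine fluorescence; potency is the fitted concentration of half-maximal effect; 0% = enzyme reaction without inhibitor and -100% = no enzyme wells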
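Fluorescence-quenching assay: 15 nM Sfp-PPTase preincubated 15 min at room temperature with compound, then 5 uM rhodamine-CoA and 12.5 uM BHQ-2-labelled YbbR peptide added. Fluorescence (ex 525/em 598 nm) read at start and after 30 min; difference gives rate.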
FBPA coupling cs: counter-screen for Giardia aldolase inhibitors: coupling enzyme system. coupling enzyme system counterscreen, AmpLite Red fluorescence. activity change, negative = inhibition, % at 58.2 µM, hits read low. 290,000 compounds, 0.67% hits. AID 2472; in the data active = activity change below about -30%
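Counterscreen of the coupled detection system alone, without aldolase: glyceraldehyde-3-phosphate coupling enzymes plus AmpLite Red readout. Compounds at 57.5 uM final, 10 min RT preincubation, 20 min RT reaction, fluorescence 525/598 nm.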
JMJD2E inh: inhibitors of human JMJD2E histone demethylase; JMJD2E catalytic domain, FDH-coupled NADH fluorescence (FDH is formaldehyde dehydrogenase); Potency, µM (highest dose often 57.1 µM), for inactives: at the top dose activity change, negative = inhibition, actives largely listed as inhibitors; 230,000 compounds, 1.6% hits; AID 2147;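 note: potency is the fitted concentration of half-maximal effect; 0% = wells with enzyme and -100% = buffer wells without enzyme; nearly all actives have a fitted effect of over 50% in size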
ALDH1A1 block: inhibitors of human aldehyde dehydrogenase 1A1 | Potency, µM (top dose mostly 75.3 µM), inactives show at the top dose activity, negative = inhibition, hits mostly inhibitors | P00352 | 220,000 compounds, 7.3% hits | AID 1030 | Purified ALDH1A1, NADH fluorescence, propionaldehyde substrate;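 note: potency is the fitted concentration of half-maximal effect; plate controls were no enzyme wells and a reference inhibitor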
RGS12 GoLoco inh: inhibitors of human Gai1-RGS12 GoLoco interaction (red fluorophore) | Gai1:RGS12 GoLoco peptide FP, rhodamine, 10 min | Potency, µM (series often up to 61.6 µM), inactives show top-dose activity, negative = inhibition, hits mostly inhibitors | P63096 | 230,000 compounds, 0.44% hits; active = well fitted inhibition curve with a large enough effect, not every such curve was filed as active; inactive = no such curve, though single readings can be large or run the other way; note: potency is the fitted concentration of half-maximal effect; nearly all actives have a fitted effect of over 30% in size
Target sequence (P63096 whole entry, looked up): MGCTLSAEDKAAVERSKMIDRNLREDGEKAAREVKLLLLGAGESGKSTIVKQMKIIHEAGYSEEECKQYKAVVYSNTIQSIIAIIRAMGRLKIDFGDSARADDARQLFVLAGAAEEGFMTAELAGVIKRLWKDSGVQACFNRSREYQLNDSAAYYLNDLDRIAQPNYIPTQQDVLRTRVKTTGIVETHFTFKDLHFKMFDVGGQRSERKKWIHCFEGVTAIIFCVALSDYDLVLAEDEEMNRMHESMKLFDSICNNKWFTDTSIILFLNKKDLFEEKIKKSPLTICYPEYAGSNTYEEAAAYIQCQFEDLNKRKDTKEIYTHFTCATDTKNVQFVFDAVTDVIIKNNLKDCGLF
NPSR antagonist: neuropeptide S receptor (human) antagonism, cAMP. 220,000 compounds, 1% hits. Potency, µM (highest dose often 38.3 µM), for the others: at the highest dose activity change, negative = inhibition, actives largely listed as inhibitors. CHO-NPSR cells, cAMP TR-FRET, antagonist mode; active = well fitted curve in the direction sought with a large enough effect; inconclusive = small, poorly fitted or top-dose-only effect, or another doubt; inactive = no such curve, though single readings can be large; an effect the other way counts as inactive or inconclusive; note: potency is the fitted concentration of half-maximal effect; nearly all actives have a fitted effect of over 50% in size
An asterisk follows results filed as active; ? = inconclusive; . = no result shown; [ ] = another dose, or the depositor's remark. Unless noted, calls come from the whole dose curve; as a rule, active = well fitted inhibition curve with a large enough effect (not every such curve was filed as active); inconclusive = small, poorly fitted or top-dose-only effect, or another doubt; inactive = no such curve, though single readings can be large or run the other way. Unless noted, % is set by controls: 0 for no effect and ±100 for the full control effect.

SMILES | Sfp PPTase inh | FBPA coupling cs | JMJD2E inh | ALDH1A1 block | RGS12 GoLoco inh | NPSR antagonist
O=S(=O)(NCCc1ccccc1)c1ccc(Cl)nc1 | 12% | 0 | 1% | -13% | 4% | 6%
Cc1ccc(C(C)CCN2CCC(n3nccc3NC(=O)c3ccccc3)CC2)o1 (configuration not stated) | -23% | 0 | . | . | . | .
COc1ccc(-c2n[nH]c(=S)n2Cc2ccccc2)cc1OC | -11% | 3 | . | . | . | .
O=C(N/N=C/c1ccc2c(c1)OCO2)c1ccccn1 | 79µM* | -2 | 1% | 4% | 4% | -14%[46.1 µM]
N#CC1=C(N)C2=CCCC[C@H]2[C@H](c2ccc(Br)cc2)C1(C#N)C#N | 7.1µM* | -23 | -1% | 13µM* | 39% | -16%[46.1 µM]
O=C(CCS(=O)(=O)c1cccc2nonc12)N1CC(=O)N(CCc2ccccc2)C(=O)C1 | 16% | 3 | 4% | 28µM* | -11% | -6%[46.1 µM]
CCCCn1c(NS(=O)(=O)c2ccc(C)cc2)c(S(=O)(=O)c2ccccc2)c2nc3ccccc3nc21 | 12% | -53* | ? | ? | . | ?
Cc1ccccc1N1CC(C(=O)Nc2nnc(SCCN3CCOCC3)s2)CC1=O (configuration not stated) | -13% | . | . | . | . | .
Cc1onc(C(=O)Nc2c(C)n(C)n(-c3ccccc3)c2=O)c1[N+](=O)[O-] | 79µM* | -31* | ? | . | 24% | -3%
CC1=C(C(=O)N2CCOCC2)C(c2ccc(C)cc2)NC(=S)N1 (configuration not stated) | 50µM* | 3 | -2% | 18µM* | . | -28%[46.1 µM]
Cc1cc(C)c2c(=O)n(CC(=O)NCCCN3CCOCC3)sc2n1 | 1.3µM* | 3 | ? | ? | 32µM* | -4%[46.1 µM]
Cc1occc1C(=O)NCCCCc1ccccc1 | 18µM* | 3 | 1% | 18µM* | 28% | -19%[46.1 µM]
O=C1NC(=Nc2ccc(F)cc2)CS1 | 56µM* | 0 | -4% | ? | 6% | -3%
Cc1nc2ncnn2c(N2CCN(C(c3ccccc3)c3ccccc3)CC2)c1C | 79µM* | 1 | 3% | ? | 5% | ?
COc1ccc(C(C)(C)C)cc1NC(=O)c1cc(S(=O)(=O)N(C)C)ccc1N1CCCC1 | -6% | 0 | ? | -13% | 0% | -47%
FC(F)(F)c1cc(-c2ccco2)nc(N2CCN(Cc3ccccc3)CC2)n1 | -1% | -3 | 1% | 22µM* | -1% | -21%[46.1 µM]
COc1ccc(C2NC3=C(CCCC3)C(C#N)(C#N)C2(C#N)C#N)cc1 (configuration not stated) | 56µM* | -27 | ? | ? | 169% | -18%[46.1 µM]
CCc1ccccc1NC(=O)Nc1cccs1 | 50µM* | -3 | 3% | 0% | 7% | -3%
COc1ccc(NC(=S)NC(NC(=O)c2ccccc2Cl)C(Cl)(Cl)Cl)c([N+](=O)[O-])c1 (configuration not stated) | 18% | 2 | -11% | 8.9µM* | 9% | ?
CCN1/C(=C\C(=S)Nc2ccccc2)Sc2ccccc21 | 20µM* | -2 | -12% | ? | 35% | 24%
COc1ccc(C(=O)NCCSCc2ccc(C)cc2)cc1 | 12% | -1 | 6% | 2.2µM* | -1% | -6%[46.1 µM]
Cc1cc(C(=O)OCC(=O)N2CCN(c3ccccc3)CC2)c2ccccc2n1 | 6% | 2 | -20% | 22µM* | -15% | -13%[46.1 µM]
CC(C#N)Sc1ncnc2sc(-c3ccccc3)cc12 (configuration not stated) | -8% | 1 | . | . | . | .

From PubChem BioAssay
